{"source": "PubChem BioAssay (EPA / NIEHS)", "note": "The source made the active and inactive calls. Rule for the calls: active = hit-call score of the fitted dose curve at least 0.9, where 1 is the maximum; inactive = score below 0.9."}
{"assay": "APR_HepG2_MicrotubuleCSK_72hr: Apredica 72-hour HepG2 Assay for Microtubule CSK Stabilty (AID 2282919)", "details": "HepG2 microtubule cytoskeleton, high-content imaging, actives raise or lower the signal", "procedure,_shortened": "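HepG2 human liver cells were dosed for 72 h at ten concentrations from 0.39 to 200 uM in duplicate (0.5% v/v DMSO final). Fixed, permeabilized cells were immunostained for alpha-tubulin (Cy5) with a Hoechst counterstain and imaged at 20x.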"}
{"smiles": "CNS(=O)(=O)c1cc(C(=O)N2CCC(CCN3C4CCC3CC(n3c(C)nc5ccccc53)C4)(c3cccc(F)c3)CC2)c(Cl)cc1F", "note": "(configuration not stated)", "AC50": "65.2 µM (active)"}
{"smiles": "C1=CCCC=CCCC=CCC1", "outcome": "inactive"}
{"smiles": "Clc1nc(Cl)c(Cl)c(Cl)c1Cl", "outcome": "inactive"}
{"smiles": "COC(=O)c1c(Cl)c(Cl)c(C(=O)OC)c(Cl)c1Cl", "outcome": "inactive"}
{"smiles": "COc1ccc(-n2nc(C(F)F)cc2-c2ccc(S(C)=O)cc2)cc1", "note": "(configuration not stated)", "outcome": "inactive"}
{"smiles": "O=C(O)c1cccc(Oc2ccccc2)c1", "outcome": "inactive"}
{"smiles": "Cc1ccc(O)cc1", "outcome": "inactive"}
{"smiles": "CCC(C)(C)C(=O)O[C@H]1C[C@@H](C)C=C2C=C[C@H](C)[C@H](CC[C@@H]3C[C@@H](O)CC(=O)O3)[C@H]21", "outcome": "inactive"}
{"smiles": "Fc1ccccc1[C@@H](F)COC1CCC(Nc2ncnc3[nH]ncc23)CC1", "note": "(some centres not stated)", "AC50": "81.2 µM (active)"}
{"smiles": "C[C@](N)(Cc1ccc(O)c(O)c1)C(=O)O", "outcome": "inactive"}
{"smiles": "C=CC(=C)CCC=C(C)C", "outcome": "inactive"}
{"smiles": "Cn1c(=O)c2c(ncn2C)n(C)c1=O", "outcome": "inactive"}
{"smiles": "Cc1ccc(N)cc1O", "outcome": "inactive"}
{"smiles": "CCOC(=O)COc1ccc2c(c1)CC(NCC(O)c1cccc(Cl)c1)CC2", "note": "(configuration not stated)", "outcome": "inactive"}
{"smiles": "Cn1c(=O)cc(Oc2ccc(F)cc2F)c2cnc(NCC(C)(C)O)nc21", "outcome": "inactive"}
{"smiles": "CC(C)=CCCC(C)CCO", "note": "(configuration not stated)", "outcome": "inactive"}
{"smiles": "CC(=O)OCCC(C)C", "outcome": "inactive"}
{"smiles": "CCOCCO", "outcome": "inactive"}
{"smiles": "CCCCC(CC)COC(=O)c1ccc(C(=O)OCC(CC)CCCC)cc1", "note": "(configuration not stated)", "outcome": "inactive"}
{"smiles": "O=c1n(CC2CO2)c(=O)n(CC2CO2)c(=O)n1CC1CO1", "note": "(configuration not stated)", "outcome": "inactive"}
{"smiles": "COc1ccc(/C=C/S(=O)(=O)NC(=O)c2ccc(C)cc2Cl)cc1", "outcome": "inactive"}
{"smiles": "CC/C(=C\\C(=N/O)C(N)=O)C(C)[N+](=O)[O-]", "note": "(configuration not stated)", "outcome": "inactive"}
{"smiles": "Cc1ccc(S(=O)(=O)O)cc1C", "outcome": "inactive"}
{"smiles": "CCn1nc(Cc2ccccc2)cc1C1CCN(C[C@H]2C[C@H](N(C)[C@@H](C(=O)O)C(C)C)C[C@@H]2c2cccc(F)c2)CC1", "outcome": "inactive"}
{"smiles": "CCCCC(CC)COC(=O)CCCCCCCCC(=O)OCC(CC)CCCC", "note": "(configuration not stated)", "AC50": "87.6 µM (active)"}
{"smiles": "CC(C)CCO", "outcome": "inactive"}
{"smiles": "CCN(C(=O)c1cc(C)cc(OC[C@H](C)Nc2ccncc2)c1)C(C)C", "outcome": "inactive"}
{"smiles": "O=C1CCCCCN1", "outcome": "inactive"}
{"smiles": "Cn1cnc([N+](=O)[O-])c1Sc1ncnc2nc[nH]c12", "outcome": "inactive"}
{"assay": "APR_HepG2_P-H2AX_24hr: Apredica 24-hour HepG2 Assay for H2AX Phosphorylation (AID 2282920)", "details": "high-content imaging, actives raise or lower the signal", "procedure,_shortened": "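Signal comes from a FITC-labeled secondary detecting phospho-histone H2A.x in fixed HepG2 cells, quantified by automated imaging at 20x. Dosing ran 24 hr across 0.39–200 uM with 0.5% v/v DMSO.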"}
{"smiles": "CNS(=O)(=O)c1cc(C(=O)N2CCC(CCN3C4CCC3CC(n3c(C)nc5ccccc53)C4)(c3cccc(F)c3)CC2)c(Cl)cc1F", "note": "(configuration not stated)", "AC50": "52.9 µM (active)"}
{"smiles": "C1=CCCC=CCCC=CCC1", "outcome": "inactive"}
{"smiles": "Clc1nc(Cl)c(Cl)c(Cl)c1Cl", "AC50": "41.2 µM (active)"}
{"smiles": "COC(=O)c1c(Cl)c(Cl)c(C(=O)OC)c(Cl)c1Cl", "outcome": "inactive"}
{"smiles": "COc1ccc(-n2nc(C(F)F)cc2-c2ccc(S(C)=O)cc2)cc1", "note": "(configuration not stated)", "outcome": "inactive"}
{"smiles": "O=C(O)c1cccc(Oc2ccccc2)c1", "outcome": "inactive"}
{"smiles": "Cc1ccc(O)cc1", "outcome": "inactive"}
{"smiles": "CCC(C)(C)C(=O)O[C@H]1C[C@@H](C)C=C2C=C[C@H](C)[C@H](CC[C@@H]3C[C@@H](O)CC(=O)O3)[C@H]21", "AC50": "73.8 µM (active)"}
{"smiles": "Fc1ccccc1[C@@H](F)COC1CCC(Nc2ncnc3[nH]ncc23)CC1", "note": "(some centres not stated)", "AC50": "74.9 µM (active)"}
{"smiles": "C[C@](N)(Cc1ccc(O)c(O)c1)C(=O)O", "outcome": "inactive"}
{"smiles": "C=CC(=C)CCC=C(C)C", "outcome": "inactive"}
{"smiles": "Cn1c(=O)c2c(ncn2C)n(C)c1=O", "outcome": "inactive"}
{"smiles": "Cc1ccc(N)cc1O", "outcome": "inactive"}
{"smiles": "CCOC(=O)COc1ccc2c(c1)CC(NCC(O)c1cccc(Cl)c1)CC2", "note": "(configuration not stated)", "AC50": "23.2 µM (active)"}
{"smiles": "Cn1c(=O)cc(Oc2ccc(F)cc2F)c2cnc(NCC(C)(C)O)nc21", "outcome": "inactive"}
{"smiles": "CC(C)=CCCC(C)CCO", "note": "(configuration not stated)", "outcome": "inactive"}
{"smiles": "CC(=O)OCCC(C)C", "outcome": "inactive"}
{"smiles": "CCOCCO", "outcome": "inactive"}
{"smiles": "CCCCC(CC)COC(=O)c1ccc(C(=O)OCC(CC)CCCC)cc1", "note": "(configuration not stated)", "outcome": "inactive"}
{"smiles": "O=c1n(CC2CO2)c(=O)n(CC2CO2)c(=O)n1CC1CO1", "note": "(configuration not stated)", "AC50": "17.8 µM (active)"}
{"smiles": "COc1ccc(/C=C/S(=O)(=O)NC(=O)c2ccc(C)cc2Cl)cc1", "AC50": "106 µM (active)"}
{"smiles": "CC/C(=C\\C(=N/O)C(N)=O)C(C)[N+](=O)[O-]", "note": "(configuration not stated)", "outcome": "inactive"}
{"smiles": "Cc1ccc(S(=O)(=O)O)cc1C", "outcome": "inactive"}
{"smiles": "CCn1nc(Cc2ccccc2)cc1C1CCN(C[C@H]2C[C@H](N(C)[C@@H](C(=O)O)C(C)C)C[C@@H]2c2cccc(F)c2)CC1", "outcome": "inactive"}
{"smiles": "CCCCC(CC)COC(=O)CCCCCCCCC(=O)OCC(CC)CCCC", "note": "(configuration not stated)", "AC50": "116 µM (active)"}
{"smiles": "CC(C)CCO", "outcome": "inactive"}
{"smiles": "CCN(C(=O)c1cc(C)cc(OC[C@H](C)Nc2ccncc2)c1)C(C)C", "outcome": "inactive"}
{"smiles": "O=C1CCCCCN1", "outcome": "inactive"}
{"smiles": "Cn1cnc([N+](=O)[O-])c1Sc1ncnc2nc[nH]c12", "outcome": "inactive"}
{"assay": "APR_HepG2_StressKinase_72hr: Apredica 72-hour HepG2 Assay for Stress Kinase (AID 2282921)", "details": "HepG2 stress kinase (phospho-c-Jun) imaging, actives raise or lower the signal", "procedure,_shortened": "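HepG2 cells treated 72 hr with 0.39–200 uM compound, 0.5% v/v DMSO, duplicate wells. After formaldehyde fixation and Triton permeabilization, stained with anti-phospho-c-Jun (1:500) and Cy3 secondary, imaged at 20x. Fitted in both directions against DMSO.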"}
{"smiles": "CNS(=O)(=O)c1cc(C(=O)N2CCC(CCN3C4CCC3CC(n3c(C)nc5ccccc53)C4)(c3cccc(F)c3)CC2)c(Cl)cc1F", "note": "(configuration not stated)", "outcome": "inactive"}
{"smiles": "C1=CCCC=CCCC=CCC1", "outcome": "inactive"}
{"smiles": "Clc1nc(Cl)c(Cl)c(Cl)c1Cl", "AC50": "68.5 µM (active)"}
{"smiles": "COC(=O)c1c(Cl)c(Cl)c(C(=O)OC)c(Cl)c1Cl", "outcome": "inactive"}
{"smiles": "COc1ccc(-n2nc(C(F)F)cc2-c2ccc(S(C)=O)cc2)cc1", "note": "(configuration not stated)", "outcome": "inactive"}
{"smiles": "O=C(O)c1cccc(Oc2ccccc2)c1", "outcome": "inactive"}
{"smiles": "Cc1ccc(O)cc1", "outcome": "inactive"}
{"smiles": "CCC(C)(C)C(=O)O[C@H]1C[C@@H](C)C=C2C=C[C@H](C)[C@H](CC[C@@H]3C[C@@H](O)CC(=O)O3)[C@H]21", "AC50": "100 µM (active)"}
{"smiles": "Fc1ccccc1[C@@H](F)COC1CCC(Nc2ncnc3[nH]ncc23)CC1", "note": "(some centres not stated)", "outcome": "inactive"}
{"smiles": "C[C@](N)(Cc1ccc(O)c(O)c1)C(=O)O", "outcome": "inactive"}
{"smiles": "C=CC(=C)CCC=C(C)C", "outcome": "inactive"}
{"smiles": "Cn1c(=O)c2c(ncn2C)n(C)c1=O", "outcome": "inactive"}
{"smiles": "Cc1ccc(N)cc1O", "outcome": "inactive"}
{"smiles": "CCOC(=O)COc1ccc2c(c1)CC(NCC(O)c1cccc(Cl)c1)CC2", "note": "(configuration not stated)", "outcome": "inactive"}
{"smiles": "Cn1c(=O)cc(Oc2ccc(F)cc2F)c2cnc(NCC(C)(C)O)nc21", "outcome": "inactive"}
{"smiles": "CC(C)=CCCC(C)CCO", "note": "(configuration not stated)", "outcome": "inactive"}
{"smiles": "CC(=O)OCCC(C)C", "outcome": "inactive"}
{"smiles": "CCOCCO", "outcome": "inactive"}
{"smiles": "CCCCC(CC)COC(=O)c1ccc(C(=O)OCC(CC)CCCC)cc1", "note": "(configuration not stated)", "outcome": "inactive"}
{"smiles": "O=c1n(CC2CO2)c(=O)n(CC2CO2)c(=O)n1CC1CO1", "note": "(configuration not stated)", "outcome": "inactive"}
{"smiles": "COc1ccc(/C=C/S(=O)(=O)NC(=O)c2ccc(C)cc2Cl)cc1", "outcome": "inactive"}
{"smiles": "CC/C(=C\\C(=N/O)C(N)=O)C(C)[N+](=O)[O-]", "note": "(configuration not stated)", "outcome": "inactive"}
{"smiles": "Cc1ccc(S(=O)(=O)O)cc1C", "outcome": "inactive"}
{"smiles": "CCn1nc(Cc2ccccc2)cc1C1CCN(C[C@H]2C[C@H](N(C)[C@@H](C(=O)O)C(C)C)C[C@@H]2c2cccc(F)c2)CC1", "outcome": "inactive"}
{"smiles": "CCCCC(CC)COC(=O)CCCCCCCCC(=O)OCC(CC)CCCC", "note": "(configuration not stated)", "outcome": "inactive"}
{"smiles": "CC(C)CCO", "outcome": "inactive"}
{"smiles": "CCN(C(=O)c1cc(C)cc(OC[C@H](C)Nc2ccncc2)c1)C(C)C", "outcome": "inactive"}
{"smiles": "O=C1CCCCCN1", "outcome": "inactive"}
{"smiles": "Cn1cnc([N+](=O)[O-])c1Sc1ncnc2nc[nH]c12", "outcome": "inactive"}
